Test [1] in a line: qHTS assay to test for compound auto fluorescence at 535 nm (green) in HEK293 cells (AID 720680). In general terms: qHTS replaces the single test concentration by a dilution series.
Test [2] can be described thus: qHTS assay to test for compound auto fluorescence at 460 nm (blue) in HEK293 cell free culture (AID 720681). The procedure, abridged:
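Test compounds were pinned into cell-free culture medium (DMEM with 10% FBS) and fluorescence was read directly at Ex/Em 405/460 nm. Signals were expressed as fluorescence equivalents of triamterene, with DMSO vehicle as control.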

Test [3] is described as follows: qHTS assay to test for compound auto fluorescence at 535 nm (green) in HEK293 cell free culture (AID 720682). The procedure, abridged: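 Fluorescein serves as the green reference fluorophore; each compound's intrinsic emission at 535 nm (excitation 485 nm) is reported as an equivalent amount of that dye, measured in serum-containing DMEM without cells.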
A short description of test [4]: qHTS assay to test for compound auto fluorescence at 590 nm (red) in HEK293 cell free culture (AID 720683). The procedure, abridged: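 Tox21 10K library compounds were pinned into cell-free DMEM with 10% FBS and fluorescence was read at excitation 540 nm. Activity is expressed as Rose Bengal sodium equivalency.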
Test [5] in a line: qHTS assay to test for compound auto fluorescence at 590 nm (red) in HepG2 cell free culture (AID 720684). The procedure, abridged: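 Ex 540 / Em 590 nm read of compound in cell-free MEM (10% FBS). Rose Bengal sodium reference.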
Test [6] is described as follows: qHTS assay to test for compound auto fluorescence at 460 nm (blue) in HepG2 cell free culture (AID 720685). The procedure, abridged: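 Cell-free plates of MEM plus 10% FBS received 23 nL compound or DMSO vehicle; blue-channel (405/460 nm) intensity scored against triamterene as reference fluorophore.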
Test [7] is described as follows: qHTS assay to test for compound auto fluorescence at 535 nm (green) in HepG2 cell free culture (AID 720686).
Test [8] is described as follows: qHTS assay to test for compound auto fluorescence at 460 nm (blue) in HepG2 cells (AID 720687). The procedure, abridged: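 Cells (2,000/well in MEM with 10% FBS) attached overnight at 37 C, then were exposed to compound or DMSO for 1 hr at 37 C, 5% CO2. Fluorescence read at Ex/Em 405/460 nm, expressed as triamterene-equivalent signal.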
The target of test [9] is Glucocorticoid receptor (Homo sapiens) (UniProt P04150). The test is described as follows: qHTS assay to identify small molecule agonists of the glucocorticoid receptor (GR) signaling pathway (AID 720691; active means well fitted activation curve with a large enough effect in the signal ratio in the repeat runs, not every such curve was filed as active; the % refers to the signal ratio). As to conditions: GR-bla HeLa, beta-lactamase reporter ratio, 18 h; activation: at 62.4 µM (top of the series). The procedure, abridged:
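Agonist-mode qHTS in HeLa cells stably expressing a glucocorticoid-response-element beta-lactamase reporter. Fluorescence intensity read with FRET substrate (2 h, room temperature) after 18 h compound treatment at 37 C.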

Test [10] shares this target. In words: qHTS assay to identify small molecule antagonists of the glucocorticoid receptor (GR) signaling pathway (AID 720692; active means well fitted inhibition curve with a large enough effect in the signal ratio in the repeat runs, not every such curve was filed as active; the % refers to the signal ratio). A digest of the protocol:
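Inhibition of dexamethasone-driven (5 nM final) beta-lactamase expression was measured in GRE-reporter HeLa cells over 18 h at 37C. Fluorescence was read after 2 h with the B/G FRET substrate at room temperature.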

Test [11] in a line: qHTS assay to identify small molecule antagonists of the glucocorticoid receptor (GR) signaling pathway - cell viability counter screen (AID 720693). Further: nearly all actives have a fitted effect of over 55% in size.
The nature of test [12]: qHTS assay for identifying genotoxic compounds that show differential cytotoxicity against isogenic chicken DT40 cell lines with known DNA damage response pathways - wild type cell line (AID 743012). Further: nearly all actives have a fitted effect of over 60% in size. Further: potency means the concentration at half of the fitted maximal effect. A digest of the protocol:
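Viability by ATP luminescence (CellTiter-Glo, 30 min RT) after 40 h compound treatment at 37 C/5% CO2, using 300 parental DNA repair-proficient DT40 cells per well.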

Test [13] is described as follows: qHTS assay for identifying genotoxic compounds that show differential cytotoxicity against isogenic chicken DT40 cell lines with known DNA damage response pathways - Rev3 mutant cell line (AID 743014). Further: nearly all actives have a fitted effect of over 55% in size. Further: potency means the concentration at half of the fitted maximal effect.
The nature of test [14]: qHTS assay for identifying genotoxic compounds that show differential cytotoxicity against isogenic chicken DT40 cell lines with known DNA damage response pathways - Rad54/Ku70 mutant cell line (AID 743015). Further: nearly all actives have a fitted effect of over 60% in size. Further: potency means the concentration at half of the fitted maximal effect.
Test [15] in a line: qHTS assay to identify small molecule antagonists of the androgen receptor (AR) signaling pathway - cell viability counter screen (AID 743033; further: nearly all actives have a fitted effect of over 45% in size).
Test [16] can be described thus: qHTS assay to identify small molecule antagonists of the androgen receptor (AR) signaling pathway using the MDA cell line - cell viability counter screen (AID 743041; further: nearly all actives have a fitted effect of over 45% in size). The procedure, abridged: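 In this qHTS counter assay, fluorescence intensity after CellTiter-Fluor addition indicated viability of MDA-kb2 AR-luc cells given compounds and R1881 for 16 h at 37C.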

The structures appear in SMILES notation. Inconclusive results are not listed. The source made the active and inactive calls. Unless noted, the call rests on the fitted dose curve; in most records, active means well fitted curve in the direction sought with a large enough effect in the repeat runs; inconclusive means weak or mixed curves; inactive means no such curve, though single readings can be large; an effect the other way counts as inactive or inconclusive.

From PubChem BioAssay (Tox21) come the findings set out here.

Glucocorticoid receptor (Homo sapiens), sequence (P04150 whole entry, looked up): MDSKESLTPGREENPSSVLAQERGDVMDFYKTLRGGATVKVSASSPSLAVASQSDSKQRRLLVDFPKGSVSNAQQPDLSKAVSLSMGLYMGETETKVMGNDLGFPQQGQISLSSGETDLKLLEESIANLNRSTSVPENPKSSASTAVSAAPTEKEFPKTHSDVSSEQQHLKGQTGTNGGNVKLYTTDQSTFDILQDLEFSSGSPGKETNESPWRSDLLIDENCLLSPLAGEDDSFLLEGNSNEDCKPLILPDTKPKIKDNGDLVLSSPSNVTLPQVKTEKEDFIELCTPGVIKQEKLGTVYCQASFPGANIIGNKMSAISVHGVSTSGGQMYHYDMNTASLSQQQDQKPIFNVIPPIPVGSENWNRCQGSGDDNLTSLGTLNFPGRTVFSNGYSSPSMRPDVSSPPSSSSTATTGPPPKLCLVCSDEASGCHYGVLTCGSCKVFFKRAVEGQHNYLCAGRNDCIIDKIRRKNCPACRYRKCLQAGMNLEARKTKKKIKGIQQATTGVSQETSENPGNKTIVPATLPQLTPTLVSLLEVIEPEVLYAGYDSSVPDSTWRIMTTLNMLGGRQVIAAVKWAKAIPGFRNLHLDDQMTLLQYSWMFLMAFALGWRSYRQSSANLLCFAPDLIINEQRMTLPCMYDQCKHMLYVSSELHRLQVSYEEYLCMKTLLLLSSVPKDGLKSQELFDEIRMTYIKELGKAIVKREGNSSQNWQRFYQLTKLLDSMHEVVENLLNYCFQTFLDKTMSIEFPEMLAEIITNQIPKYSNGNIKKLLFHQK

Consider `Nc1nc(=O)n([C@@H]2CS[C@H](CO)O2)cc1F`, for which the Potency result in [1], in [2], in [3], in [4], in [5] and in [7] was “inactive” each time. Also, the Potency result in test [9], in [10], in [11], in [12], in [13] and in [14] was “inactive” throughout. Besides, the Potency result in test [15] and in test [16] was “inactive” in each case. Besides, the compound was called inactive in test [6] and in [8].

As to `NS(=O)(=O)c1cc2c(cc1Cl)NC(Cc1ccccc1)NS2(=O)=O` (configuration not stated), the Potency entry in test [1], in [2], in [3], in test [4], in test [5] and in [7] was “inactive” each time. In addition, the Potency entry in test [9], in test [10], in test [11], in test [12], in [13] and in [14] was “inactive” each time. Further, the Potency result in test [15] and in test [16] was “inactive” throughout. Further, the outcome in test [6] and in [8] was inactive.

With `CCN1C(=O)NC(c2ccccc2)C1=O` (configuration not stated), the Potency entry in test [1], in [2], in test [3], in [4], in [5] and in test [7] was “inactive” each time. Besides, the Potency entry in [9], in [10], in [11], in test [12], in test [13] and in test [14] was “inactive” throughout. In addition, the Potency entry in test [15] and in test [16] was “inactive” each time. Besides, the outcome in test [6] and in [8] was inactive.

`O=P(O)(O)C(O)(Cc1cnc2ccccn12)P(=O)(O)O`: the Potency result in test [1], in test [2], in test [3], in test [4], in [5] and in test [7] was “inactive” throughout. Besides, the Potency entry in test [9], in [10], in test [11], in [12], in test [13] and in test [14] was “inactive” in each case. For the same compound, the Potency entry in test [15] and in test [16] was “inactive” in each case. Besides, the outcome in [6] and in test [8] was inactive.

For `COc1ccccc1N1CCN(CCCC(=O)c2ccc(F)cc2)CC1`, the Potency result in [1], in test [2], in [3], in [4], in test [5] and in test [7] was “inactive” each time. Also, the Potency result in test [9], in test [10], in test [11], in test [15] and in test [16] was “inactive” each time. In addition, the compound was classed as inactive in test [6] and in test [8]. In addition, the Potency in test [12] is 13.3 µM (active); in test [13], 11.9 µM (active); in [14] it was 26.6 µM (active).

As to `COC(=O)CC[C@H](N)C(=O)O`, the Potency result in test [1], in test [2], in test [3], in test [4], in [5] and in [7] was “inactive” throughout. Also, the Potency result in test [9], in test [10], in test [11], in [12], in [13] and in test [14] was “inactive” in each case. In addition, the Potency entry in test [15] and in [16] was “inactive” each time. The compound was classed as inactive in test [6] and in test [8].

Turning to `CC[C@H](CC[C@@H](C)[C@H]1CC[C@H]2[C@@H]3CC=C4C[C@@H](O)CC[C@]4(C)[C@H]3CC[C@]12C)C(C)C`, the Potency entry in test [1], in [2], in test [3], in [4], in test [5] and in test [7] was “inactive” each time. The Potency entry in test [9], in test [10], in [11], in test [12], in [13] and in test [14] was “inactive” each time. The Potency result in test [15] and in [16] was “inactive” in each case. Moreover, the outcome in test [6] and in test [8] was inactive.
